Test results from PubChem BioAssay (NCATS).
Inconclusive results are not listed. For part of these data: Results with a measured potency or affinity are listed apart. Active and inactive are the calls of the source. For most assays here, calls come from the whole dose curve; as a rule, active = well fitted curve in the direction sought with a large enough effect; inconclusive = small, poorly fitted or top-dose-only effect, or another doubt; inactive = no such curve, though single readings can be large; an effect the other way counts as inactive or inconclusive.

Columns and labels:
[1] = Ebola virus entry assay, reporter ratio channel; AC50: Channel type: primary unless noted; outcome: Channel type: primary unless noted
[2] = Ebola virus entry assay, blue channel (ratio component)
[3] = qHTS assay for measurement of the activity of small molecule inhibitors on Zika virus induced Caspase-3 activity in human iPSC derived neural progenitor cells (hNPCs) (AID 1224857); note: % of control where 0% means no effect; nearly all actives have a fitted effect of over 65% in size
In short: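 Values are percent inhibition of virus-induced caspase-3/7 signal, scaled between uninfected cells and ZIKV-infected cells. Infection used 2 FFU/cell for 6 h after 1 h compound exposure.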

[4] = qHTS assay for measurement of the activity of small molecule inhibitors on Zika virus induced Caspase-3 activity in human astrocytoma cells (AID 1224859);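 note: plate controls were ZIKV-infected untreated cells for no effect and uninfected cells for full effect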
In short: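 Compound added 1 h pre-infection; ZIKV 2 FFU/cell on SNB-19 cells, 6 h, 37 C/5% CO2. Caspase-Glo 3/7 luminescence; values as % inhibition of ZIKV-induced caspase activity.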

[5] = qHTS assay to identify small molecule inhibitors of chordoma cells - UCH-1 (AID 1259355); note: % is set by controls: 0 for no effect and ±100 for the full control effect; nearly all actives have a fitted effect of over 55% in size
In short: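 Luminescent ATP read-out (CellTiter-Glo, 30min at room temperature) measured viability of UCH-1 cells exposed for 48hr to test drugs at 15 concentrations, co-dosed with a five-agent combination of auranofin, camptothecin, doxorubicin, rubitecan and topotecan.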

[6] = qHTS assay to identify small molecule inhibitors of chordoma cells - UCH-2 (AID 1259356); note: series mostly up to about 46 µM; % is set by controls: 0 for no effect and ±100 for the full control effect

CCCCC/C=C\C/C=C\C/C=C\C/C=C\CCCC(=O)NCC(=O)O
inactive: outcome [1] | outcome [2] | outcome [3] | outcome [4] | activity, negative = inhibition [5] -4.51% [at 4.2 µM] | activity change, negative = inhibition [6] -22% [at 4.61 µM]

C[C@]12CC[C@@H]3c4ccc(OC(=O)N(CCCl)CCCl)cc4CC[C@H]3[C@@H]1CC[C@@H]2O
inactive: outcome [1] | outcome [2] | outcome [3] | outcome [4] | outcome [5] | outcome [6]

O=C(N/N=C/c1ccc([N+](=O)[O-])o1)c1cc([N+](=O)[O-])cc([N+](=O)[O-])c1O
inactive: outcome [1] | outcome [2] | outcome [3] | outcome [4] | outcome [5] | outcome [6]

O=C1OC(c2ccc(O)c(S(=O)(=O)O)c2)(c2ccc(O)c(S(=O)(=O)O)c2)c2c(Br)c(Br)c(Br)c(Br)c21
inactive: outcome [1] | outcome [2] | outcome [3] | outcome [4] | outcome [5] | outcome [6]
